# RecA intein inh = Mtb RecA intein splicing inhibitors, primary screen, biochemical, fluorescence, HTS. Protein RecA (Mycobacterium tuberculosis (strain ATCC 25618 / H37Rv)), P9WHJ3. cell-free RecA intein splicing. inhibition, % (test concentration not listed). actives 0.75% (n = 290,000). AID 2221, 2009; in the data active means inhibition above about 30%;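 further: 0% = vehicle wells and 100% = reference inhibitor control wells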
# FBA Mtb inh = Mtb FBA enzyme inhibitors, primary screen, biochemical, fluorescence, strain H37Rv | Fructose-bisphosphate aldolase (Mycobacterium tuberculosis (strain ATCC 25618 / H37Rv)), … | purified M. tuberculosis FBA, fluorescence read-out | AID 588726, 2011 | inhibition, % at 1 µM | actives 2.3% (n = 360,000); in the data active means inhibition above about 27%;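 further: 0% = vehicle and 100% = reference inhibitor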
# Mtb bLac sens = beta-lactam sensitization of Mtb H37Rv, H37Rv | M. tuberculosis H37Rv growth with meropenem, percent inhibition | inhibition, % at 25 µM | actives 0.27% (n = 330,000); call rule not given here;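 further: growth measured after seven days incubation then overnight dye step; 0% = bacteria only wells and 100% = bacteria with antibiotic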
# Rv3671c protease = Rv3671c serine protease inhibitors, primary screen, biochemical, fluorescence polarization, M. tuberculosis H37Rv | P9WHR9 | inhibition, % at 5.96 µM | actives 0.048% (n = 320,000) | AID 2606, 2010; in the data active means inhibition above about 38%;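 further: extracellular domain of Rv3671c used as enzyme; 0% = enzyme with DMSO and 100% = no enzyme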
# Target sequence (P9WHR9 whole entry, looked up, the tested form may be a part): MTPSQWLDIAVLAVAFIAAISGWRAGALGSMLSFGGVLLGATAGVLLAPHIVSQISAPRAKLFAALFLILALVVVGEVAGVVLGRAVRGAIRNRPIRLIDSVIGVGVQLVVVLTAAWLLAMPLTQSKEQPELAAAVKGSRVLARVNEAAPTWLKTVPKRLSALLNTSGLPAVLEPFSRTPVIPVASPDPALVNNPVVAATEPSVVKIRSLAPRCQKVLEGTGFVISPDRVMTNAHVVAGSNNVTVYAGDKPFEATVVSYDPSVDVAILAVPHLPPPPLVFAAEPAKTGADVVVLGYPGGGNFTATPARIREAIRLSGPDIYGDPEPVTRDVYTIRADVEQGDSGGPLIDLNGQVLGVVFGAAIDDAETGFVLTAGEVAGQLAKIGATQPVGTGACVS
# GDH-TPI inh = GDH-TPI coupling enzyme inhibitors, primary screen, artefact control for M. tuberculosis FBA inhibitor project, biochemical, absorbance, full deck | inhibition, % at 4.8 µM | actives 1.2% (n = 360,000) | GDH-TPI coupled enzyme counterscreen, NADH absorbance; in the data active means inhibition above about 30%;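 further: 0% = DMSO wells and 100% = wells lacking the enzyme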
# Mtb UGM inh = M. tuberculosis UGM enzyme inhibitors, primary screen, biochemical, fluorescence polarization, single point | purified UGM, fluorescence polarization probe displacement | inhibition, % at 10 µM | actives 0.06% (n = 320,000); in the data active means inhibition above about 10%, passing the limit was not always enough
# * = called active by the depositor; nt = no result given; + = active, no number. This is a sample that favours compounds with a hit; in the whole collection about 4% have one here.
SMILES,RecA intein inh,FBA Mtb inh,Mtb bLac sens,Rv3671c protease,GDH-TPI inh,Mtb UGM inh
CC1CCCN(CC(O)CN2CCN(CC(O)CN3CCCC(C)C3)C(C)C2)C1 (stereo not given),nt,-0.6,nt,nt,2.6,nt
Cc1cc(C)nc(NC(=O)/C=C/c2cccs2)c1,nt,-3.8,4.6,-5.0,47.4*,-0.8
COc1ccc(OC)c(C(=O)c2c(C)oc3cc([N+](=O)[O-])c(O)c([N+](=O)[O-])c23)c1,10.3,-13.0,0.5,-0.7,36.2*,7.8
CC(=O)N1c2ccc(Cl)cc2C2OCCC2C1c1ccco1 (stereo not given),-1.4,0.1,-0.7,1.6,13.1,4.7
CN1CCN(c2ccc(-c3ccc4ccccc4n3)cc2)CC1,-2.9,7.8,nt,nt,16.4,nt
COc1ccc(Cl)cc1-c1cc(C(=O)NCc2cccs2)[nH]n1,nt,0.6,nt,nt,1.8,nt
COc1ccccc1CN1CCNC(=O)C1CC(=O)NC1CCCCCC1 (stereo not given),0.5,0.4,-8.4,0.8,1.4,2.6
Cc1cccc(C)c1NC(=O)Nc1nnc([C@@H]2C[C@H](O)[C@@H](CO)O2)s1,nt,-2.7,nt,nt,-11.5,nt
CC(=O)Nc1ccc(S(=O)(=O)N2CCN(S(=O)(=O)N3CCC(C)CC3)CC2)cc1,-0.7,-2.1,0.6,3.3,1.1,0.5
CCOC(=O)/C(C#N)=C1/C=CN(C)C=N1,-1.8,-3.4,2.2,-4.1,50.3*,-3.3
O=C(CN1C(=O)NC(Cc2ccccc2)C1=O)Nc1ccccc1OC(F)F (stereo not given),4.1,-1.8,-2.1,5.4,-10.0,1.9
O=C(N/N=C/c1ccc(Cl)s1)c1ccccc1[N+](=O)[O-],-1.5,0.3,-7.9,6.7,30.9*,-0.6
O=C(c1cccs1)N1CCN(C(=O)c2cccs2)C1=S,nt,-0.3,nt,nt,-7.8,nt
COC(=O)COc1cc(OCC(=O)OC)c2c(C)c(Cl)c(=O)oc2c1,-1.4,+,7.8,-5.5,8.6,-0.9
O=c1oc2c(CN3CCOCC3)c(O)c(Cl)cc2c2c1CCCC2,-82.4,+,1.7,-3.3,18.8,1.8
Cc1ccc2nc3c(cc2c1)c(NC(=O)C(C)(C)C)nn3CC(C)C,-39.5,8.6,5.2,-11.6,5.3,5.0
COc1ccc(/C=N/N=C2/NC(=O)C(c3ccccc3)S2)c(OC)c1 (stereo not given),-2.1,-4.2,8.7,-0.1,31.5*,-0.2
CC1(CC(=O)N/N=C/c2ccc(-c3ccc(C(=O)O)cc3)o2)OCCO1,-0.7,15.9,6.5,7.0,59.6*,-0.1
CCNC(=O)C(Cc1ccccc1)NC(=O)OCc1ccccc1 (stereo not given),0.1,-2.8,-0.7,1.2,-0.6,2.2
COc1ccccc1-n1c(O)c(C=Nc2c(C)n(C)n(-c3ccccc3)c2=O)c(=O)[nH]c1=O,-3.3,-6.0,1.3,-10.5,36.6*,-1.7
Cc1ccc2c(c1)Sc1c(ccc3ccccc13)N2,7.1,4.2,22.4,-5.7,15.6,1.8
[O-]/[N+](=C\c1ccco1)c1ccc(Cl)cc1,-4.1,-0.5,39.2,6.1,2.5,-1.0
Cc1cccc(C(=O)c2cnc3ccccc3c2-c2ccccc2)c1,32.9*,-10.0,-4.5,-15.8,3.5,-0.8
CCOC(=O)/C(=C/C=C/c1ccccc1)NC(=O)c1ccccc1,2.4,0.9,1.7,-5.2,30.0,-1.2
COc1ccc(C2=NN3C(=O)c4c(ccc(OC)c4OC)C3C2)cc1 (stereo not given),-1.7,1.3,64.6,2.0,36.2*,1.7
SMILES,RecA intein inh,FBA Mtb inh,Mtb bLac sens,Rv3671c protease,GDH-TPI inh,Mtb UGM inh
O=C(NC1CCCCCCC1)C1c2ccccc2C(=O)N1Cc1ccco1 (stereo not given),3.1,3.3,-3.9,-15.1,2.0,-3.2
COc1ccc2cc(C(=O)C3CCCN(C(=O)c4cc(=O)n(C)c(=O)n4C)C3)ccc2c1 (stereo not given),2.3,125.5*,-3.6,-1.3,11.8,2.4
CCc1cc[n+](C2=C([O-])c3ccccc3C(=O)/C2=N\S(=O)(=O)c2cccs2)cc1,29.8,-6.8,0.7,-96.7,10.6,6.7
O=C(N/N=C/c1ccncc1)c1ccccn1,-1.0,-0.7,8.3,-4.0,6.9,1.1
COc1ccc2[nH]c(C(=O)N/N=C/c3ccc(O)cc3O)cc2c1,-11.3,17.6,3.2,nt,30.9*,6.1
CCCCN(C(=O)C(C)Oc1ccc(Cl)cc1)c1c(N)n(CCCC)c(=O)[nH]c1=O (stereo not given),-0.1,0.1,-3.3,-0.8,-8.6,-0.7
CNc1c(NS(=O)(=O)c2cc(OC)ccc2OC)c(=O)oc2ccccc12,nt,1.3,-0.7,-3.7,17.7,-0.8
O=C(NCCN1CCOCC1)c1cc2c(=O)n3ccccc3nc2n1Cc1ccccc1,-310.6,+,2.2,-3.0,15.9,2.7
CC(=O)c1ccc(N2CCN(C(=O)C(=O)c3c(C)[nH]c4ccccc34)CC2)cc1,-1.7,-4.0,32.8,-2.4,34.0*,-2.2
Fc1ccc(-c2ccnc3nc(N4CCOCC4)nn23)cc1,-10.5,51.5*,15.7,-7.6,8.3,-2.1
CCOc1ccc(/C=N/n2nnnc2N)cc1OCC,5.0,6.0,0.3,-4.9,31.1*,-1.2
Cn1ncc([N+](=O)[O-])c1C(=O)Nc1ccc(-c2ccccc2)cc1,-3.6,-1.3,4.4,11.1,21.0,0.0
O=C(Nc1nnc(-c2ccncc2)o1)c1cccc(N2C(=O)CCC2=O)c1,4.1,5.3,6.8,1.0,37.8*,-1.1
COc1ccccc1NC=C1C(=O)OC2(CCCCC2)OC1=O,0.3,-1.3,1.2,3.6,33.0*,0.3
CN(C)/C=C/C(=O)c1ccc(Cl)c([N+](=O)[O-])c1,4.3,-1.6,-5.0,-14.5,31.1*,0.3
CC(=O)c1ccc(N2CCN(C(=O)c3ccc4c(=O)n(-c5ccccc5)c(=O)[nH]c4c3)CC2)cc1,0.3,0.0,0.7,-0.7,35.3*,-0.2
O=C(O)C1CCCC[C@H]1C(=O)Nc1ncc([N+](=O)[O-])s1 (stereo not given in full),nt,-0.7,-2.2,-1.1,30.9*,1.5
Cc1oc2cc3oc(=O)c(CC(=O)N[C@@H](C)C(=O)NC(Cc4ccc(Cl)cc4)C(=O)O)c(C)c3cc2c1C (stereo not given in full),-3.7,5.1,2.6,-2.5,9.0,-1.6
Cc1cc(C)nc(N/N=C/c2ccc(N3CCOCC3)cc2)n1,-16.6,-0.3,-7.4,1.5,35.3*,-0.7
CCOc1cc(/C=N/n2cnnc2)ccc1O,1.5,2.6,-5.6,-6.0,33.9*,1.1
COC(=O)C1=C(C)NC2=C(C(=O)CCC2)C1c1ccc(-c2ccsc2C(=O)OC)o1 (stereo not given),9.4,1.9,-6.7,2.0,49.7*,-4.0
COc1ccc(CCn2c(=N)c(C(=O)NCc3ccco3)cc3c(=O)n4ccccc4nc32)cc1OC,nt,5.2,nt,nt,15.6,nt
COc1cc2c(cc1OC)C[N+](C)(C)CC2,-3.0,3.9,-5.9,-5.0,0.0,0.2
C=CSc1sc(Cl)c(N2CCOCC2)c1[N+](=O)[O-],30.3*,5.1,8.0,-0.8,0.3,1.6
COCCN1C[C@@H](CO)O[C@@H](n2cnc3c(NCCN(C)C)ncnc32)C1,nt,-0.4,nt,nt,4.4,nt

# Screens: PubChem BioAssay, several laboratories
